Most compounds without a hit are left out; they make up all but 19% or so of the library.
HT1080-NT tox – kills 2HG-producing HT-1080-NT fibrosarcoma cells; HT-1080-NT fibrosarcoma viability, CellTiter-Glo ATP luminescence, 48 h; Potency, µM (doses to about 46.1 µM), for the others: top-dose activity, negative = less viability, actives largely listed as cytotoxic; 360,000 compounds, 1.6% hits;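 note: NT is the 2HG producing partner of a matched IDH1 knockdown line; potency is the fitted concentration of half-maximal effect; 0% = DMSO-treated cells and -100% = media-only wells without cells; nearly all actives have a fitted effect of over 55% in size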
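Luminescent CellTiter-Glo readout after 48 hours of compound exposure at 37 degrees C defined viability of HT-1080-NT cells. Activity was normalized to DMSO wells and cell-free media wells; concentration-response curves were fitted and assigned curve classes.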
HT1080 IDH1KD tx – toxicity to HT-1080 IDH1 knockdown cells (counter line). HT-1080 IDH1 knockdown viability, ATP luminescence, 48 h. AID 686971. Potency, µM (top dose mostly 46.1 µM), for the others: at the highest dose activity, negative = toxicity, most hits filed as cytotoxic. 360,000 compounds, 2% hits;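 note: potency is the fitted concentration of half-maximal effect; 0% = DMSO wells and -100% = cell-free medium wells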
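Cytotoxicity counter-line: IDH1KD HT-1080, 48 h, CellTiter-Glo. Curves classed by r2, magnitude and activity.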
IL1B secr inh – inflammasome signaling inhibition, IL-1 beta readout; THP-1 LPS/ATP IL-1B secretion, AlphaLISA, 16 h; hits give low values; activity change, % at 57.5 µM; 360,000 compounds, 4.7% hits; AID 743279; in the data active = activity change below about -50%; inconclusive = mostly about -30% to -49%
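Secreted IL-1B measured by AlphaLISA bead assay after 16 h compound exposure of THP-1 cells; compounds (final up to 57.5 uM) added 1 h before LPS (250 ng/mL) and ATP (1.25 mM) stimulation; lower signal means less secretion.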
DT40 TDP1 CPT – growth inhibition of DT40 Tdp1-/-;hTDP1 cells with camptothecin (screen for TDP1 inhibitors). 420,000 compounds, 12% hits. chicken DT40 Tdp1-/-;hTDP1 cells + 20 nM CPT, ATP luminescence, 48 h. Potency, µM (titrated, usually from 46.2 µM), inactives show at the top dose activity change, negative = growth inhibition, actives largely listed as inhibitors. AID 686979; note: potency is the fitted concentration of half-maximal effect; nearly all actives have a fitted effect of over 55% in size
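Chicken DT40 Tdp1-/- cells complemented with human TDP1, 400 cells/well, exposed to compounds plus 20 nM camptothecin for at least 48 h at 37 C; viability read as ATP content by CellTiter-Glo luminescence.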
TDP1 cell noCPT – qHTS for Inhibitors of human tyrosyl-DNA phosphodiesterase 1 (TDP1): qHTS in cells in absence of CPT; DT40 Tdp1-/- hTDP1 cells, no CPT, ATP luminescence, 48 h; Potency, µM (highest dose often 46.2 µM), for inactives: at the highest dose activity change, negative = growth inhibition, most hits filed as inhibitors; 420,000 compounds, 15% hits; note: potency is the fitted concentration of half-maximal effect; nearly all actives have a fitted effect of over 55% in size
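DT40 Tdp1-/-;hTDP1 cells, no CPT (DMSO vehicle only), 400 cells/well; compounds pin-transferred; ≥48 hr, 37 °C; CellTiter-Glo 30 min RT dark, luminescence read.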
Starred values were filed as active, the others as inactive; ? = inconclusive; · = no result given; [ ] = dose if it differs, or a comment. Unless noted, calls come from the whole dose curve; as a rule, active = well fitted curve in the direction sought with a large enough effect; inconclusive = small, poorly fitted or top-dose-only effect, or another doubt; inactive = no such curve, though single readings can be large; an effect the other way counts as inactive or inconclusive. Unless noted, % is set by controls: 0 for no effect and ±100 for the full control effect.

SMILES | HT1080-NT tox | HT1080 IDH1KD tx | IL1B secr inh | DT40 TDP1 CPT | TDP1 cell noCPT
O=S1(=O)N[C@H](c2ccccc2)C[C@H](c2ccc(C(F)(F)F)cc2)O1 | -1% | 0% | -7 | 15µM* | ?
CCCCC[C@H]1CN(Cc2ccccc2)C(=O)[C@@H]1CC(=O)NCc1ccccc1 | -11% | -8% | -51* | 11µM* | 14µM*
Cc1ccc(SC[C@H](Cc2ccccc2)N2CCN(CCc3ccccc3)CCC2=O)cc1 | -28% | ? | -17 | ? | ?
CC1(C)CC2CC(C)(CN2C(=O)c2cc(-c3ccccc3)on2)C1 (configuration not stated) | -26% | -1% | ? | ? | ?
CCN(CC)c1ccc(NC(=O)C2COc3ccc(OC)cc3C2)c(C)c1 (configuration not stated) | · | · | · | 0.58µM* | 1µM*
O=C(NCC1COc2ccccc2O1)c1cc(S(=O)(=O)N2CCOCC2)ccc1F (configuration not stated) | -10% | -5% | -1 | -19% | -26%
CCCOc1ccc(/C=N/Nc2cc(N3CCOCC3)ncn2)c(O)c1 | ? | 3.7µM* | 103 | ? | 10µM*
O=C(CC1CCCC1)Nc1ccc2c(c1)CCC2 | 8% | 0% | -1 | ? | ?
CC1CCN(CC(=O)Nc2ccc(S(=O)(=O)N3CCCC(C)C3)cc2)CC1 (configuration not stated) | -8% | -8% | -51* | ? | -12%
Cc1cccnc1NC(=O)c1c(O)c2ccccc2n(C)c1=O | ? | -29% | 18 | ? | 23µM*
CC(=O)Nc1cccc(NC(=O)c2cc3ccccc3o2)c1 | -9% | -11% | -3 | 16µM* | 21µM*
CCN1C[C@@H]2[C@@H]3C(=O)N(Cc4ccccc4)C(=O)[C@@H]3[C@](Cc3ccccc3)(C1=O)N2C(=O)c1ccc(C(C)(C)C)cc1 | -3% | 5% | -13 | 16µM* | 18µM*
CCN(CC)c1ccc(NC(=O)c2ccc3c(c2)OCO3)c(C)c1 | -12% | -19% | -17 | ? | ?
CC(=O)N(C)c1ccc(NC(=O)CCN2C(=O)c3ccccc3C2=O)cc1 | 4% | 6% | 16 | 7% | 23%
O=C1c2ccccc2NC(c2ccccc2)N1Cc1ccco1 (configuration not stated) | -4% | 1% | -11 | 1% | -25%
COc1ccc([C@H]2C[C@@H](n3cc(-c4ccc(F)cc4)nn3)[C@H](O)CN2C(=O)C2CCCCC2)cc1 | -19% | -12% | -20 | ? | 8.2µM*
O=C(Nc1ccc2nc3n(c(=O)c2c1)CCCC3)c1cc([N+](=O)[O-])ccc1F | -20% | ? | -105* | 2.1µM* | 1.8µM*
Cc1cc2nc(-c3ccccc3)c(CC(C)(C)C)n2c(C)c1Br | -21% | -26% | 99 | 15µM* | 18µM*
COc1ccc(NC(=O)Nc2cccc3[nH]c([C@@H]4O[C@H](CO)[C@@H](O)[C@H](O)[C@H]4O)nc23)cc1OC1CCCC1 | 20% | 16% | 41 | -2% | 4%
Cc1nc2ccccc2n1CC(O)COc1ccccc1Cl (configuration not stated) | -13% | -12% | -8 | 18µM* | 9.2µM*
Cc1cccc(N2CCN(C(=O)c3ccc4c(c3)N(Cc3cccc(Cl)c3)C(=O)c3ccccc3S4=O)CC2)c1C (configuration not stated) | · | · | · | 3.7µM* | 5.2µM*
O=C(CSc1cccc2cccnc12)Nc1ccc(S(=O)(=O)N2CCOCC2)cc1 | ? | ? | -101* | ? | ?
CCOc1ccccc1C(=O)Nc1nnc(Cc2ccc(OC)c(OC)c2)s1 | -1% | -6% | 9 | -30% | ?
C#CCNC(=O)C1=C[C@H](c2cn(C(C)=O)c3ccccc23)C[C@H](OCc2ccc(CO)cc2)O1 | -2% | -1% | -17 | 18µM* | 16µM*
CN1CCN(CC(=O)c2cc(C(C)(C)C)c(O)c(C(C)(C)C)c2)CC1 | -11% | -20% | -24 | ? | -29%
SMILES | HT1080-NT tox | HT1080 IDH1KD tx | IL1B secr inh | DT40 TDP1 CPT | TDP1 cell noCPT
O=C(C[n+]1ccc2ccccc2c1)c1ccc(NC(=O)c2ccccc2)cc1 | -13% | -17% | ? | 5.8µM* | 7.3µM*
CC1CCN(CCCNC(=O)c2ccc3c(=O)n(CCc4ccccc4)c(=O)[nH]c3c2)CC1 | 5% | 1% | -1 | ? | -16%
COc1ccc(Nc2nnc(-n3nc(C)cc3C)c3ccccc23)cc1 | · | · | · | 4% | -8%
CCOC(=O)/C(C#N)=C1/C=CN(Cc2ccccc2)C=N1 | ? | -3% | -5 | -2% | 1%
CCOC(=O)Cn1c(=O)c2c(nc(N3CCCCC3)n2Cc2ccccc2)n(C)c1=O | -27% | -6% | -1 | 21µM* | 15µM*
Cc1ccccc1CNC(=O)c1ccc2c(c1)N(Cc1ccccc1)CCS2 | · | · | · | ? | 21µM*
COC(=O)c1[nH]c2ccc(Cl)cc2c1NC(=O)CN1CCc2cc(OC)c(OC)cc2C1 | -25% | -23% | -11 | ? | 21µM*
C=CCNCCCOc1ccc(C(C)(C)c2ccccc2)cc1 | -6% | -7% | -89* | ? | ?
Cc1ccc([N+](=O)[O-])c(OCCCN2CCC(Cc3ccccc3)CC2)c1 | ? | ? | -60* | 21µM* | 21µM*
COC(=O)/C(=N/Nc1ccccc1OC)N1CCCc2ccccc21 | -28% | -24% | -3 | ? | ?
Cc1cccc(NC(=O)CCc2ccc(C)o2)c1 | 15% | 14% | -12 | ? | ?
N#Cc1c(NC(=O)C2CC(Cl)=CCC2C(=O)O)sc2c1CCCC2 (configuration not stated) | 0% | 0% | -2 | 14% | 3%
